This passage reports growth results from PubChem BioAssay (NCI).

Compounds without any hit were thinned out: in the full panel of roughly 83,000, 20% have a hit.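 How to read the values: 0–100, growth inhibition (40 = 60% inhibited); 0, no net growth; -100 to 0, cell death (-40 = 40% of starting cells died; -100 = all dead).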 Active and inactive are the calls of the source. Rule for the calls: active = growth percent below 10; inactive = the rest.

The test system of this test is LOX IMVI melanoma. Kind of test: NCI-60 one-dose screen, 48 h (100 = growth as untreated, 0 = no growth, -100 = all killed). Conditions: 10 µM unless noted.
As for `O=C1OC(Cc2ccccc2)C1c1ccccc1` (stereo not given), the growth was 99.3% (inactive).

On to `O=C1Nc2cc(-c3ccc(NC(=O)c4ccccc4)cc3)ccc2/C1=C/c1ccc[nH]1`, for which the growth is 96.2% (inactive). Regarding `O=C(N/N=C/c1cc2ccccc2n2nnnc12)Nc1ccccc1`, the growth is 108% (inactive).

Turning to `O=C1c2ccc3c4c(ccc(c24)C(=O)N1CCCNCc1ccccc1)C(=O)N(CCCNCc1ccccc1)C3=O`, the growth is -75.6% (active).

With `C=C1C(=O)O[C@H]2[C@H]1CC/C(COC(=O)NCCc1c[nH]c3ccc(OC)cc13)=C\CC[C@@]1(C)O[C@@H]21`, the growth was -22.4% (active). Under `CCOc1ccc(Nc2nc(-c3ccc4c(c3)NC(=O)CO4)cs2)cc1` stands 43.9% (inactive).

For the compound `COc1ccc(C(=O)c2cc(C)c(OC)c(C)c2)c(OC)c1OC(=O)C(Cl)Cl`, the growth is 20.3% (inactive). Under `CN(C)c1ccc(Nc2c3ccccc3nc3cc(NC(=O)CCN4CCCC4)ccc23)cc1` stands -74.8% (active). Under `Cc1nc(N)nc(N[C@@H](C)c2nc3cccc(NCc4ccc(C(=O)NO)cc4)c3c(=O)n2-c2ccccc2)n1` stands 72.8% (inactive); under `COc1ccc(C/C(=C(\C)c2ccc(OCCN3CCCC3)cc2)c2ccc(OCCN3CCCC3)cc2)cc1`, -92.5% (active). For `NC(=NCCCOc1ccc(F)cc1)Nc1ccc(Cl)cc1`, the growth was 83.9% (inactive). Under `CCCOC(=O)N[C@H]1CCc2c(Cl)c(OC)c(OC)c(OC)c2-c2ccc(SC)c(=O)cc21` stands 10.7% (inactive). As for `N#Cc1c(NC(=O)NCc2ccccc2)sc2c1CCCC2`, the figure is 24% (inactive). As for `NCCCCCCNc1cc(-c2cccc(OC(F)(F)F)c2)nc2ccc(N3CCCC3)cc12`, the figure is -93.6% (active). Regarding `C[C@H]1[C@H](C)CC[C@]2(C(=O)NCC#CCN3CCN(C)CC3)CC[C@]3(C)C(=CC[C@@H]4[C@@]5(C)Cc6c([nH]c7ccccc67)C(C)(C)[C@@H]5CC[C@]43C)[C@H]12`, the growth is 70.9% (inactive).

For `N#Cc1c(NCc2ccccc2I)sc2c1CCCCC2`, the growth is 91.1% (inactive).

With `CN1C(=O)NC(c2ccc3c(c2)OCO3)C=C1c1ccccc1` (stereo not given), the growth is 96.5% (inactive). As for `COc1cc(/C=C\C(=O)O)ccc1OCc1ccccc1`, the figure is 95.7% (inactive); as for `CCN(CC)c1ccc(/C=N/NC(=O)CSc2nc3ccccc3c(=O)n2Cc2ccc(S(N)(=O)=O)cc2)c(O)c1`, 1.32% (active); as for `Cc1ccc(S(=O)(=O)NNC(=O)/C(=C\c2ccc(Cl)cc2)c2nc3ccccc3s2)cc1`, 90.5% (inactive).

For `CCOC(=O)[C@@H]1CCCN(S(=O)(=O)c2ccc(S(=O)(=O)N(CC)CC)c(F)c2)C1`, the growth is 62.2% (inactive). As for `Cc1ccc(CNc2c3ccccc3nc3cc(NC(=O)CCN4CCCC4)ccc23)cc1`, the figure is -86.4% (active); as for `COc1ccc(CC(C)=C(c2ccc(OCCN3CCCCCC3)cc2)c2ccc(OCCN3CCCCCC3)cc2)cc1`, -100% (active); as for `CCCCNC(=O)Oc1ccc(/C(=C(\C)c2ccccc2)c2ccc(OCCN3CCCCC3)cc2)cc1`, 62% (inactive). As for `Cn1c2ccccc2c2c3c(c4c5ccccc5n(C)c4c21)C(=O)OC3`, the figure is 88.2% (inactive); as for `CNC(=O)c1cc(Cn2nc(C)c(NC(=O)Nc3ccc(Cl)c(C(F)(F)F)c3)c2C)ccn1`, 98% (inactive); as for `O=C(Nc1ccc(NC(=O)c2cc(=O)[nH]c3ccccc23)cc1)Nc1cccc(Cl)c1`, 87.7% (inactive). Under `COc1ccc(C(=O)CSc2nc(-c3cc(OC)ccc3OC)cc(-c3ccc(Cl)cc3)c2C#N)cc1` stands 68.5% (inactive); under `Cc1cc(C)c(S(=O)(=O)Oc2ccccc2[N+](=O)[O-])c(C)c1`, 43.4% (inactive). On to `O=C(CCN1CCCC1)Nc1ccc2c(NCc3ccccc3)c3ccccc3nc2c1`, for which the growth was -45.6% (active). `CCN(CC)c1ccc(/C=N/NC(=O)CSc2nc3ccccc3c(=O)n2CCc2ccc(S(N)(=O)=O)cc2)c(O)c1`: the growth was 11.5% (inactive). Under `O=C(CSc1nc2sc3c(c2c(=O)n1-c1ccc(Cl)cc1)CCCC3)Nc1nc(-c2cccc(Br)c2)cs1` stands 84.3% (inactive). As for `COc1ccc(C(C)=O)c(OC)c1`, the figure is 103% (inactive); as for `COc1cccc(-c2nc3occn3c2-c2ccnc(NCCCNS(=O)(=O)c3ccc(C(F)(F)F)cc3)n2)c1`, 87.5% (inactive); as for `C=C1C(=O)O[C@H]2[C@H]1CC/C(C(=O)NCCCCCNC(=O)/C1=C/CC[C@@]3(C)O[C@H]3[C@H]3OC(=O)C(=C)[C@@H]3CC1)=C\CC[C@@]1(C)O[C@@H]21`, 99.9% (inactive).
